Results from PubChem BioAssay AID1159580 (chemical genetic matrix, 2015).
Screen size: about 5,500 compounds; about 2,000 (36%) were called active. Inconclusive results (about 18%) are left out. Cut-off read from the data, not from the text of the source: active = normalized growth mostly below about 0.91 (no sharp cut-off); inconclusive = no clear call, values can overlap the other calls; inactive = mostly above about 0.92. Some of the results follow.

Assay: chemical genetic growth profiling, strain panel (AID 1159580);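 note: tested at 20 µM; growth read once vehicle control cultures reached saturation at 30 °C; 1 = growth at the plate median or of vehicle wells; lower values mean less growth of the strain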
Conditions: growth OD

Measured: normalized growth

COc1ccc(C(=O)c2ccc(O)cc2)c(O)c1O
inactive: S. cerevisiae deletion strains, locus YAL013W, strain DEP1, hits give low values 1.04 | S. cerevisiae deletion strains, locus YAL021C, strain ccr4, hits give low values 0.963 | S. cerevisiae deletion strains, locus YAL026C, strain drs2, hits give low values 0.961 | S. cerevisiae deletion strains, locus YAL030W, strain snc1, hits give low values 0.967 | S. cerevisiae deletion strains, locus YBL061C, strain skt5, hits give low values 0.97 | S. cerevisiae deletion strains, locus YBR009C, strain hhf1, hits give low values 0.951 | S. cerevisiae deletion strains, locus YBR021W, strain FUR4, hits give low values 1.02 | S. cerevisiae deletion strains, locus YBR023C, strain chs3, hits give low values 0.968 | S. cerevisiae deletion strains, locus YBR171W, strain sec66, hits give low values 0.965 | S. cerevisiae deletion strains, locus YBR229C, strain ROT2, hits give low values 1.02 | S. cerevisiae deletion strains, locus YBR231C, strain swc5, hits give low values 0.96 | S. cerevisiae deletion strains, locus YBR279W, strain paf1, hits give low values 0.974 | S. cerevisiae deletion strains, locus YCL011C, strain gbp2, hits give low values 0.961 | S. cerevisiae deletion strains, locus YCL016C, strain dcc1, hits give low values 0.974 | S. cerevisiae deletion strains, locus YCL029C, strain bik1, hits give low values 0.993 | S. cerevisiae deletion strains, locus YCL061C, strain MRC1, hits give low values 0.984 | S. cerevisiae deletion strains, locus YCL069W, strain vba3, hits give low values 0.98 | S. cerevisiae deletion strains, locus YCR088W, strain abp1, hits give low values 0.973 | S. cerevisiae deletion strains, locus YDL005C, strain med2, hits give low values 0.968 | S. cerevisiae deletion strains, locus YDL035C, strain GPR1, hits give low values 1.04 | S. cerevisiae deletion strains, locus YDL040C, strain nat1, hits give low values 0.972 | S. cerevisiae deletion strains, locus YDL074C, strain BRE1, hits give low values 1.01 | S. cerevisiae deletion strains, locus YDL101C, strain DUN1, hits give low values 1.02 | S. cerevisiae deletion strains, locus YDL134C, strain PPH21, hits give low values 1.01 | S. cerevisiae deletion strains, locus YDL185W, strain tfp1, hits give low values 0.995 | S. cerevisiae deletion strains, locus YDL192W, strain arf1, hits give low values 0.997 | S. cerevisiae deletion strains, locus YDR001C, strain nth1, hits give low values 0.973 | S. cerevisiae deletion strains, locus YDR069C, strain doa4, hits give low values 0.928 | S. cerevisiae deletion strains, locus YDR101C, strain arx1, hits give low values 1 | S. cerevisiae deletion strains, locus YDR137W, strain rgp1, hits give low values 0.975 | S. cerevisiae deletion strains, locus YDR159W, strain sac3, hits give low values 0.959 | S. cerevisiae deletion strains, locus YDR162C, strain NBP2, hits give low values 1.04 | S. cerevisiae deletion strains, locus YDR195W, strain ref2 0.969 | S. cerevisiae deletion strains, locus YDR297W, strain sur2, hits give low values 0.969 | S. cerevisiae deletion strains, locus YDR318W, strain mcm21, hits give low values 0.997 | S. cerevisiae deletion strains, locus YDR334W, strain swr1, hits give low values 0.952 | S. cerevisiae deletion strains, locus YDR335W, strain msn5, hits give low values 0.983 | S. cerevisiae deletion strains, locus YDR388W, hits give low values 0.985 | S. cerevisiae deletion strains, locus YDR392W, strain spt3, hits give low values 0.852 | S. cerevisiae deletion strains, locus YDR502C, strain sam2, hits give low values 0.968 | S. cerevisiae deletion strains, locus YEL003W, strain gim4, hits give low values 0.962 | S. cerevisiae deletion strains, locus YEL037C, strain rad23, hits give low values 0.965 | S. cerevisiae deletion strains, locus YEL061C, strain CIN8 (second series), hits give low values 0.955 | S. cerevisiae deletion strains, locus YEL061C, strain CIN8, hits give low values 1.01 | S. cerevisiae deletion strains, locus YER015W, strain faa2, hits give low values 0.961 | S. cerevisiae deletion strains, locus YER016W, strain bim1, hits give low values 0.978 | S. cerevisiae deletion strains, locus YER110C, hits give low values 0.983 | S. cerevisiae deletion strains, locus YER111C, strain swi4, hits give low values 0.963 | S. cerevisiae deletion strains, locus YER155C, strain BEM2 (second series), hits give low values 0.911 | S. cerevisiae deletion strains, locus YER155C, strain BEM2, hits give low values 1.02 | S. cerevisiae deletion strains, locus YER167W, strain BCK2, hits give low values 1.02 | S. cerevisiae deletion strains, locus YFR010W, strain ubp6, hits give low values 0.942 | S. cerevisiae deletion strains, locus YGL078C, strain dbp3, hits give low values 0.961 | S. cerevisiae deletion strains, locus YGL086W, strain mad1, hits give low values 0.992 | S. cerevisiae deletion strains, locus YGL167C, strain pmr1, hits give low values 0.952 | S. cerevisiae deletion strains, locus YGL173C, strain kem1, hits give low values 0.969 | S. cerevisiae deletion strains, locus YGL227W, strain vid30, hits give low values 0.937 | S. cerevisiae deletion strains, locus YGL240W, strain doc1, hits give low values 0.94 | S. cerevisiae deletion strains, locus YGL248W, strain PDE1, hits give low values 0.986 | S. cerevisiae deletion strains, locus YGL253W, strain hxk2, hits give low values 0.984 | S. cerevisiae deletion strains, locus YGR135W, strain pre9, hits give low values 0.95 | S. cerevisiae deletion strains, locus YGR252W, strain gcn5, hits give low values 0.893 | S. cerevisiae deletion strains, locus YHR013C, strain ard1, hits give low values 0.916 | S. cerevisiae deletion strains, locus YHR027C, strain rpn1, hits give low values 0.988 | S. cerevisiae deletion strains, locus YHR079C, strain IRE1 (second series), hits give low values 0.985 | S. cerevisiae deletion strains, locus YHR094C, strain hxt1, hits give low values 0.978 | S. cerevisiae deletion strains, locus YHR129C, strain ARP1, hits give low values 1.01 | S. cerevisiae deletion strains, locus YHR142W, strain chs7, hits give low values 0.987 | S. cerevisiae deletion strains, locus YHR200W, strain rpn10, hits give low values 0.973 | S. cerevisiae deletion strains, locus YIL066C, strain RNR3, hits give low values 1.03 | S. cerevisiae deletion strains, locus YIL073C, strain SPO22, hits give low values 0.992 | S. cerevisiae deletion strains, locus YIL125W, strain kgd1, hits give low values 1 | S. cerevisiae deletion strains, locus YIR030C, strain dcg1, hits give low values 0.994 | S. cerevisiae deletion strains, locus YJL092W, strain hpr5, hits give low values 0.978 | S. cerevisiae deletion strains, locus YJL095W, strain BCK1 (second series), hits give low values 0.977 | S. cerevisiae deletion strains, locus YJL095W, strain BCK1, hits give low values 0.986 | S. cerevisiae deletion strains, locus YJL115W, strain asf1, hits give low values 0.985 | S. cerevisiae deletion strains, locus YJL129C, strain trk1, hits give low values 0.935 | S. cerevisiae deletion strains, locus YJL134W, strain LCB3, hits give low values 1.02 | S. cerevisiae deletion strains, locus YJL154C, strain vps35, hits give low values 0.972 | S. cerevisiae deletion strains, locus YJL164C, strain tpk1, hits give low values 0.979 | S. cerevisiae deletion strains, locus YJL166W, strain qcr8, hits give low values 0.972 | S. cerevisiae deletion strains, locus YJL168C, strain set2, hits give low values 1 | S. cerevisiae deletion strains, locus YJL187C, strain SWE1 (second series), hits give low values 0.998 | S. cerevisiae deletion strains, locus YJL187C, strain SWE1, hits give low values 0.968 | S. cerevisiae deletion strains, locus YKL009W, strain mrt4, hits give low values 1.01 | S. cerevisiae deletion strains, locus YKL068W, hits give low values 0.991 | S. cerevisiae deletion strains, locus YKL085W, strain MDH1 (second series), hits give low values 1 | S. cerevisiae deletion strains, locus YKL085W, strain MDH1, hits give low values 1 | S. cerevisiae deletion strains, locus YKL160W, strain elf1, hits give low values 0.994 | S. cerevisiae deletion strains, locus YKR001C, strain vps1, hits give low values 1 | S. cerevisiae deletion strains, locus YKR026C, strain gcn3, hits give low values 0.948 | S. cerevisiae deletion strains, locus YKR091W, strain srl3, hits give low values 0.972 | S. cerevisiae deletion strains, locus YLL001W, strain dnm1, hits give low values 0.986 | S. cerevisiae deletion strains, locus YLL026W, hits give low values 0.978 | S. cerevisiae deletion strains, locus YLL041C, strain sdh2, hits give low values 0.992 | S. cerevisiae deletion strains, locus YLR027C, strain aat2, hits give low values 0.965 | S. cerevisiae deletion strains, locus YLR039C, strain RIC1, hits give low values 1.12 | S. cerevisiae deletion strains, locus YLR058C, strain SHM2, hits give low values 1.01 | S. cerevisiae deletion strains, locus YLR102C, strain apc9, hits give low values 0.966 | S. cerevisiae deletion strains, locus YLR221C, strain rsa3, hits give low values 0.933 | S. cerevisiae deletion strains, locus YLR258W, strain gsy2, hits give low values 0.969 | S. cerevisiae deletion strains, locus YLR262C, strain YPT6 (second series), hits give low values 0.936 | S. cerevisiae deletion strains, locus YLR268W, strain sec22, hits give low values 1.01 | S. cerevisiae deletion strains, locus YLR320W, strain mms22, hits give low values 0.968 | S. cerevisiae deletion strains, locus YLR330W, strain CHS5, hits give low values 1.02 | S. cerevisiae deletion strains, locus YLR342W, strain FKS1 (second series), hits give low values 1.02 | S. cerevisiae deletion strains, locus YLR342W, strain FKS1, hits give low values 0.952 | S. cerevisiae deletion strains, locus YLR357W, strain rsc2, hits give low values 0.909 | S. cerevisiae deletion strains, locus YLR370C, strain arc18, hits give low values 0.968 | S. cerevisiae deletion strains, locus YLR371W, strain rom2, hits give low values 0.982 | S. cerevisiae deletion strains, locus YLR384C, strain iki3, hits give low values 0.984 | S. cerevisiae deletion strains, locus YLR418C, strain cdc73, hits give low values 0.986 | S. cerevisiae deletion strains, locus YML016C, strain PPZ1, hits give low values 1.02 | S. cerevisiae deletion strains, locus YML032C, strain rad52, hits give low values 0.97 | S. cerevisiae deletion strains, locus YML120C, strain ndi1, hits give low values 0.954 | S. cerevisiae deletion strains, locus YML124C, strain tub3, hits give low values 0.981 | S. cerevisiae deletion strains, locus YMR058W, strain fet3, hits give low values 0.94 | S. cerevisiae deletion strains, locus YMR078C, strain ctf18, hits give low values 0.971 | S. cerevisiae deletion strains, locus YMR125W, strain sto1, hits give low values 0.97 | S. cerevisiae deletion strains, locus YMR129W, hits give low values 0.965 | S. cerevisiae deletion strains, locus YMR205C, strain PFK2, hits give low values 0.946 | S. cerevisiae deletion strains, locus YMR223W, strain ubp8, hits give low values 0.978 | S. cerevisiae deletion strains, locus YMR231W, strain pep5, hits give low values 0.979 | S. cerevisiae deletion strains, locus YMR307W, strain GAS1, hits give low values 0.992 | S. cerevisiae deletion strains, locus YNL067W, strain RPL9B, hits give low values 0.998 | S. cerevisiae deletion strains, locus YNL071W, strain lat1, hits give low values 0.984 | S. cerevisiae deletion strains, locus YNL153C, strain GIM3, hits give low values 0.985 | S. cerevisiae deletion strains, locus YNL209W, strain ssb2, hits give low values 0.975 | S. cerevisiae deletion strains, locus YNL233W, strain BNI4, hits give low values 0.989 | S. cerevisiae deletion strains, locus YNL248C, strain rpa49, hits give low values 0.995 | S. cerevisiae deletion strains, locus YNL250W, strain rad50, hits give low values 0.981 | S. cerevisiae deletion strains, locus YNL271C, strain bni1, hits give low values 0.984 | S. cerevisiae deletion strains, locus YNL298W, strain CLA4, hits give low values 0.991 | S. cerevisiae deletion strains, locus YNL307C, strain MCK1, hits give low values 0.97 | S. cerevisiae deletion strains, locus YNL322C, strain KRE1 (second series), hits give low values 0.952 | S. cerevisiae deletion strains, locus YNR049C, strain mso1, hits give low values 0.972 | S. cerevisiae deletion strains, locus YNR052C, strain pop2, hits give low values 0.979 | S. cerevisiae deletion strains, locus YOL006C, strain TOP1, hits give low values 1.15 | S. cerevisiae deletion strains, locus YOL012C, strain htz1 1.45 | S. cerevisiae deletion strains, locus YOL147C, strain pex11, hits give low values 0.994 | S. cerevisiae deletion strains, locus YOR001W, strain rrp6, hits give low values 1 | S. cerevisiae deletion strains, locus YOR061W, strain CKA2, hits give low values 1.03 | S. cerevisiae deletion strains, locus YOR069W, strain VPS5, hits give low values 1.01 | S. cerevisiae deletion strains, locus YOR070C, strain gyp1, hits give low values 0.973 | S. cerevisiae deletion strains, locus YOR080W, strain dia2, hits give low values 0.97 | S. cerevisiae deletion strains, locus YOR083W, strain WHI5, hits give low values 0.992 | S. cerevisiae deletion strains, locus YOR106W, strain vam3, hits give low values 0.964 | S. cerevisiae deletion strains, locus YOR136W, strain idh2, hits give low values 0.985 | S. cerevisiae deletion strains, locus YOR144C, strain elg1, hits give low values 0.998 | S. cerevisiae deletion strains, locus YOR184W, strain ser1, hits give low values 1.05 | S. cerevisiae deletion strains, locus YOR265W, strain rbl2, hits give low values 0.979 | S. cerevisiae deletion strains, locus YOR270C, strain vph1, hits give low values 0.957 | S. cerevisiae deletion strains, locus YOR290C, strain snf2, hits give low values 0.9 | S. cerevisiae deletion strains, locus YOR316C, strain cot1, hits give low values 0.971 | S. cerevisiae deletion strains, locus YPL051W, strain arl3, hits give low values 0.993 | S. cerevisiae deletion strains, locus YPL055C, strain LGE1, hits give low values 1.05 | S. cerevisiae deletion strains, locus YPL078C, strain atp4, hits give low values 0.986 | S. cerevisiae deletion strains, locus YPL106C, strain sse1, hits give low values 0.889 | S. cerevisiae deletion strains, locus YPL240C, strain hsp82, hits give low values 0.995 | S. cerevisiae deletion strains, locus YPL241C, strain CIN2, hits give low values 1.02 | S. cerevisiae deletion strains, locus YPR119W, strain clb2, hits give low values 0.971 | S. cerevisiae deletion strains, locus YPR141C, strain kar3, hits give low values 1.01 | S. cerevisiae deletion strains, locus YPR163C, strain tif3, hits give low values 0.983 | S. cerevisiae deletion strains, locus YPR167C, strain met16, hits give low values 0.981 | S. cerevisiae deletion strains, strain wtn01, hits give low values 0.993 | S. cerevisiae strains, strain wild type, hits give low values 1.04
